# Hits are enriched below; roughly 22% of the tested compounds scored in any of these assays.
# LmPK inh = blocks Leishmania mexicana pyruvate kinase activity; Q27686; purified LmPK, Kinase-Glo ATP luminescence, 1 h; Potency, µM (doses to about 57.5 µM), inactives show at the highest dose activity change, negative = inhibition, hits mostly inhibitors; 290,000 compounds, 0.37% hits; AID 1721; further: potency means the concentration at half of the fitted maximal effect; on the % scale 0 is the no-effect control and ±100 the full control effect
# Target sequence (Q27686 whole entry, looked up): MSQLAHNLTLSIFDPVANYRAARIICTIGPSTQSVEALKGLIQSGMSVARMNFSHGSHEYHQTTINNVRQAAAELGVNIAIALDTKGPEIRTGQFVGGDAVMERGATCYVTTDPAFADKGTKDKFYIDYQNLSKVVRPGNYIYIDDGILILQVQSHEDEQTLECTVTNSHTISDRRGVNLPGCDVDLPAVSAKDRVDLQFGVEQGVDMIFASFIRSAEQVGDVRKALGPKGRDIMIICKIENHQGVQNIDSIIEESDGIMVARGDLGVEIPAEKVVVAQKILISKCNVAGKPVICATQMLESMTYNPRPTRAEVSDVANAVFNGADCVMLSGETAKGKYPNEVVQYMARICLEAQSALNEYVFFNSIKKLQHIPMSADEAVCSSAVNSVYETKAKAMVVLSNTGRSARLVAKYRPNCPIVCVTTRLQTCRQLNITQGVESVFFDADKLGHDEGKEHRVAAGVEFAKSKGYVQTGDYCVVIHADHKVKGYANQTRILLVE
#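 ATP generated from ADP (0.1 mM) and PEP (0.5 mM) by 0.1 nM LmPK over 1 h at room temperature (pH 7.2 imidazole buffer) was detected by coupled luciferase luminescence. Values were normalized to uninhibited and no-enzyme wells.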
# Shiga toxin inh = inhibitors of Shiga toxin in Vero cells. Vero cells, Shiga toxin protein synthesis inhibition reporter. inhibition, % at 38.7 µM. 290,000 compounds, 9.2% hits. AID 2315; in the data active means inhibition mostly above about 28%, no sharp cut-off; inactive means mostly below about 43%; further: 0% is about no effect
# Pf growth 96h = P. falciparum growth inhibition at 96 hours | P. falciparum luciferase reporter growth, 96 h | Potency, µM (doses to about 28.7 µM), without a hit: at the highest dose activity change, negative = inhibition, hits mostly inhibitors | 320,000 compounds, 6.9% hits | AID 504834; further: potency means the concentration at half of the fitted maximal effect; on the % scale 0 is the no-effect control and ±100 the full control effect
#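 P. falciparum expressing integrated firefly luciferase, in erythrocytes at 2% hematocrit, 0.05% parasitemia, incubated with compounds 96 h at 37 C, 5% CO2. Growth inhibition read as loss of luminescence; two-generation exposure targets delayed-death apicoplast inhibitors.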
# Cycloheximide cs = counter-screen for Shiga toxin inhibitors: cycloheximide protein synthesis inhibition. cell reporter, cycloheximide protein synthesis inhibition counterscreen. max response, %. 300,000 compounds, 12% hits; in the data active means max response mostly above about 13%, no sharp cut-off; inactive means mostly below about 14%; further: read at 38.3 µM for the half of the compounds with a filed dose; 0% is about no effect
# Pf growth 48h = inhibits P. falciparum growth in the first generation, 48 h; P. falciparum luciferase growth in erythrocytes, 48 h; 310,000 compounds, 5.9% hits; Potency, µM (series often up to 28.7 µM), inactives show at the top dose activity change, negative = inhibition, usual class: inhibitors; further: potency means the concentration at half of the fitted maximal effect; on the % scale 0 is the no-effect control and ±100 the full control effect
#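 Luminescence readout; reporter = integrated firefly luciferase in P. falciparum. RBC culture at 2% hematocrit, 0.1% parasitemia final, 37 C/5% CO2; decreased signal taken as growth inhibition.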
# Active calls of the source: *; u = inconclusive; x = not tested or not shown. Unless noted, the call rests on the fitted dose curve; in most records, active means well fitted inhibition curve with a large enough effect; inconclusive means small, poorly fitted or top-dose-only effect, or another doubt; inactive means no such curve, though single readings can be large or run the other way.
SMILES,LmPK inh,Shiga toxin inh,Pf growth 96h,Cycloheximide cs,Pf growth 48h
COc1ccccc1OCCCOc1c(Cl)cc(C)cc1Cl,-6%,21,-17%,15*,-1%
CCC(C)(C)C1CCc2[nH]nc(C(=O)NCc3ccccn3)c2C1 (centres undefined),x,x,9.3µM*,x,15µM*
O=C(CSCc1ccc(F)cc1)NC1CCCC1,-6%,37*,u,26*,29%
CC(C)c1ccccc1NC(=O)COC(=O)C1(C)CC1(Cl)Cl (centres undefined),-8%,5,29%,-3,u
Nc1ccc2nc(SCc3ccc([N+](=O)[O-])cc3)sc2c1,4%,45,52%,28*,88%
O=[N+]([O-])c1cccn2cc(-c3ccc(Br)cc3)nc12,5%,67*,4.7µM*,44*,u
Cc1cc(OCC(=O)NCCCN2CCCC2=O)c2c(C)c(C)c(=O)oc2c1,0%,-5,-10%,-1,-15%
C/C(=N\NC(=O)c1ccco1)c1cc(Cl)sc1Cl,-9%,71*,44%,25*,39%
Oc1nc(Nc2ccccc2)sc1/C=C1\C=Nc2ccccc21,-7%,64*,51%,49*,17%
NC(=O)Cc1nc(-c2ccc(F)cc2)cs1,-7%,12,34%,-2,27%
Cc1cccc(C(=O)NNC(=O)Nc2ccccc2)c1,-14%,-2,13%,2,48%
O=C(c1cccc(F)c1)N1CCN(S(=O)(=O)Cc2ccccc2)CC1,0%,-2,0%,1,2.9µM*
O=C(NC1CC1)C1=NOC(CNc2ncc(C(F)(F)F)cc2Cl)C1 (centres undefined),-1%,-12,12µM*,-2,x
CN(C)S(=O)(=O)c1ccc(C(=O)NCCOc2ccc(F)cc2)cc1,2%,84*,x,42*,106%
CC(=O)c1c(C)[nH]c(C(=O)OCC(=O)N(CC(C)C)C2CCS(=O)(=O)C2)c1C (centres undefined),x,x,-2%,x,0%
CCOc1ccc(NC(=O)CSc2nnc(-c3ccco3)n2C)cc1,-1%,6,u,-2,-7%
COc1ccc(CN(C(=O)c2oc3cc(C)ccc3c2C)C2CCS(=O)(=O)C2)cc1OC (centres undefined),-4%,1,19%,-1,u
C=CCN1C(=O)CSC1=Nc1ccc(NC(C)=O)cc1,-4%,21,-10%,-10,20%
CCOC(=O)c1c(C)cc(C)n2c1nc1ccccc12,2%,24,12µM*,13,u
CCCSC1=N/C(=C/c2ccsc2)C(=O)N1c1ccccc1,2%,-4,11%,-2,u
CC(C)c1nc2ccccn2c1NC1CCCCC1,-2%,-8,224%,-2,15%
Clc1cnc2nc(SC/C=C/c3ccccc3)[nH]c2c1,4%,-1,u,1,u
Cc1sc2nc(-c3ccc(Br)cc3)oc(=O)c2c1C,0%,-7,161%,-3,0%
COCCN1CC(=O)N2C(c3cccc(C)c3)c3[nH]c4ccccc4c3C[C@H]2C1=O (some centres undefined),-3%,5,12µM*,-8,13µM*
O=C1c2cccnc2C(=O)N1c1ccccc1-c1ccccc1,3%,5,x,-3,x
SMILES,LmPK inh,Shiga toxin inh,Pf growth 96h,Cycloheximide cs,Pf growth 48h
O=S1(=O)N=C(N2CCc3ccccc3C2)c2ccccc21,1%,13,u,5,-10%
O=C(NCCCN1CCOCC1)c1cc2c(=O)[nH]c3ccccc3c2s1,7%,5,u,-3,17%
CC1CCc2nc3ccc(S(=O)(=O)N4CCC(C(=O)NC(C)c5ccccc5)CC4)cc3c(C(=O)O)c2C1 (centres undefined),-3%,-5,u,-2,0%
O=C(N/N=C/c1cc(Cl)ccc1O)c1ccncc1,2%,-4,u,2,2.3µM*
CCn1cc(C(=O)Nc2ccc3c(c2)OCCO3)c2cc(OC)c(OC)cc2c1=O,12%,29,u,12*,x
O=C1N(c2ccccc2)C[C@@H]2C[C@@H](c3cc4ccccc4o3)N3CCC[C@@]123,-1%,1,13µM*,9,-15%
